The campaign covered roughly 360,000 compounds. About 8,200 (2.3%) were called active. Rule as the data show it: active = inhibition above about 27%; inactive = the rest. Shown is part of a subset that was picked to be rich in actives.
biological target: Fructose-bisphosphate aldolase (Mycobacterium tuberculosis (strain ATCC 25618 / H37Rv)) (UniProt P9WQA3); assay: Mtb FBA enzyme inhibitors, primary screen, biochemical, fluorescence, strain H37Rv (AID 588726);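 also: 0% = vehicle and 100% = reference inhibitor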; conditions: purified M. tuberculosis FBA, fluorescence read-out, at 1 µM, hits give high values
Sequence (P9WQA3 whole entry, looked up): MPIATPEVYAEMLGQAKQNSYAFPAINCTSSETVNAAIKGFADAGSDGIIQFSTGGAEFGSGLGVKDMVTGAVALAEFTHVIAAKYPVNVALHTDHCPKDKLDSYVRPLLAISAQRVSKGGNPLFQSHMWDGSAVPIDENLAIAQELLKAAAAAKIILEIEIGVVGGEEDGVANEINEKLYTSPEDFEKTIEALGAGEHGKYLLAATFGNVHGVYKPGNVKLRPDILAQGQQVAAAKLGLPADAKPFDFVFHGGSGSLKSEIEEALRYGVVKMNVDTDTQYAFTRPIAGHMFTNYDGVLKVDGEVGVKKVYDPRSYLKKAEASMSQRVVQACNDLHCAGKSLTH

Structure (SMILES)	inhibition
N#Cc1nc(COc2ccc(Cl)cc2)oc1N1CCCC1	-2.71% (inactive)
O=C(c1c(F)cccc1F)N1CCN(c2ncc(Br)cn2)CC1	-0.3% (inactive)
CCCN(CC(=O)Nc1ccccc1C)C(=O)c1ccc(OCC(=O)N2CCOCC2)c(OCC)c1	-1.46% (inactive)
Cc1cc(N2C(=O)c3ccc(C(=O)NCc4ccccc4)cc3C2=O)no1	0.51% (inactive)
CC(C)(C)n1nnc(CCc2nnn(C(C)(C)C)n2)n1	2.81% (inactive)
CCN1C(=O)N[C@@H](c2ccccc2)[C@H](C(C)=O)[C@H]1C	1.5% (inactive)
COC(=O)Cc1c(C)c2ccc(OCC(=O)NCc3ccc4c(c3)OCO4)cc2oc1=O	12% (inactive)
CCCCNC(=O)c1ccccc1NC(=O)C1=C(C)OCCS1	1.28% (inactive)
C/C(O)=C\c1nc(=O)c2c(C)cc(C)nc2n1-c1ccccc1	4.59% (inactive)
CC(C)=CCN1CCN(Cc2ccc(Oc3ncccn3)cc2)CC1CCO (stereo not drawn)	0.18% (inactive)
O=C(COC(=O)c1ncc(Cl)c(Cl)c1Cl)NCc1ccccc1	3.15% (inactive)
O=C(Cc1ccccc1)N1N=C(c2ccncc2)CC1(O)C(F)(F)F (stereo not drawn)	-4.28% (inactive)
O=S(=O)(c1ccccc1)N1CN(Cc2ccc(F)cc2)c2nc3ccccc3nc21	1.18% (inactive)
COc1ccc(Nc2oc(-c3ccccc3Cl)nc2C#N)cc1	14.5% (inactive)
CCOC(=O)N1CCN(C(=O)c2n[nH]c(=O)c3ccccc23)CC1	-0.89% (inactive)
O=C(NCCc1ccccc1)c1c[nH]c2ccc(F)cc2c1=O	-1.25% (inactive)
C#CCCOC(=O)N1C2=NC(C(=O)OC)=C(C(=O)OC)[C@@H]3N(C)c4ccc(OC)cc4[C@]23C[C@H]1C(=O)OC	5.83% (inactive)
Cc1cc(=O)oc2c(C)c(OCC(=O)NCCN3CCOCC3)ccc12	16% (inactive)
O=C(COc1ccccc1Cl)N1CCCCCCC1	3.37% (inactive)
COc1ccc(-n2c(SCC(=O)Nc3ccc4c(c3)OCO4)nnc2C(C)N2CCCCC2)cc1 (stereo not drawn)	0.95% (inactive)
O=c1[nH]c2ccccc2n2c(-c3ccccc3)nnc12	4.09% (inactive)
CSc1ccc(/C=N/N2CCN(Cc3ccccc3Cl)CC2)cc1	-4.01% (inactive)
COC(=O)C1C(=O)CC(C)(O)C(C(=O)OC)C1c1ccc2c(c1)OCO2 (stereo not drawn)	0.24% (inactive)
CCOC(=O)C(CC)/C(C)=N\NC(=O)c1cccc(C)c1 (stereo not drawn)	2.1% (inactive)
CSc1c(SCc2ccccc2)cnn(Cc2ccccc2)c1=O	-0.17% (inactive)

Structure (SMILES)	inhibition
O=C(NCCc1ccccc1)C(=O)NCC1OCCN1S(=O)(=O)c1cccs1 (stereo not drawn)	0.89% (inactive)
Cn1nccc1NS(=O)(=O)c1ccc(F)cc1	-0.97% (inactive)
Cc1cc(C)c(S(=O)(=O)c2ccccc2)c(OC(=O)c2c(F)cccc2Cl)n1	2.73% (inactive)
CC1=C(C(=O)N(C(C)C)C(C)C)CC(CC(=O)NCCCCc2ccccc2)C(=O)N1CCC1=CCCCC1 (stereo not drawn)	-1.08% (inactive)
C#Cc1ccc(NC(=O)C2(C)CCN2C(=O)Cc2ccc(-c3ccccc3)cc2)cc1 (stereo not drawn)	-1.12% (inactive)
CC1CCc2c(c3ccccc3[nH]c2=O)O1 (stereo not drawn)	-0.34% (inactive)
O=C(OCC(=O)N1CCc2ccccc21)c1ccc([N+](=O)[O-])cc1	-3.08% (inactive)
CCOC(=O)c1ccc(-c2ccc3ncnc(N(C)Cc4sccc4C)c3c2)o1	171% (active)
COc1cc(Cl)c(C)cc1NC(=O)COC(=O)c1cc(SC)ccc1Cl	7.33% (inactive)
CCN1CCN(C(=O)c2cc3cc4ccc(OC)cc4nc3s2)CC1	43.9% (active)
Cc1ccc(CCNC(=O)c2ccc3nc4ccccc4c(=O)n3c2)cc1	12.9% (inactive)
COc1ccc2oc(=O)c(C(=O)NCc3ccccn3)cc2c1	82.7% (active)
COc1ccccc1N(C)S(=O)(=O)c1ccc(C(=O)N2CCC(C(N)=O)CC2)cc1	2.31% (inactive)
Cc1ccc2nc(-c3cccnc3)c(NC3CCCC3)n2c1	2.23% (inactive)
O=C(CN1C(=O)NC2(CCCCC2)C1=O)NCCC1=CCCCC1	1.11% (inactive)
O=S(=O)(c1ccccc1)c1nc(-c2ccccc2)oc1NCCCN1CCOCC1	-3.13% (inactive)
Cc1ccccc1Cn1nc(C)c(NC(=O)C(F)(F)F)c1C	-0.53% (inactive)
Nc1ccc2c(c1)C(O)c1ccc(Cl)cc1-2 (stereo not drawn)	0.95% (inactive)
Cc1ccc(C2CC(c3cccc(Br)c3)n3nc(N)nc3N2)cc1 (stereo not drawn)	5.98% (inactive)
Cc1nc(-c2ccccc2)sc1-c1nnc(C2CC2)o1	18.1% (inactive)
CN(C(=O)c1ccccn1)c1nnc(-c2ccccn2)s1	31.6% (active)
COc1cccc(NC(=O)CN(C)CC(=O)Nc2ccc3c(c2)CCC3)c1	55.8% (active)
O=C(O)c1cccc(S(=O)(=O)N2CC=C(c3ccccc3)CC2)c1	0.87% (inactive)
COc1ccccc1CNC(=O)COC(=O)CNS(=O)(=O)c1ccc(NC(C)=O)cc1	-1.17% (inactive)
CCCCCCc1cc2cc(-c3nnc(-c4ccccc4)o3)c(=O)oc2cc1O	4.92% (inactive)

Structure (SMILES)	inhibition
Cc1ccc2nc(/C(C#N)=C\c3ccc(OC(=O)c4cccs4)cc3)[nH]c2c1	36.1% (active)
COc1ccc(N(CC(=O)NC2CCCCC2)C(=O)CNC(=O)c2ccco2)c(OC)c1	3.44% (inactive)
CC(C)(C)c1cc2cccnc2n1Cc1cccc(F)c1	3.01% (inactive)
OC(COCCC12CC3CC(CC(C3)C1)C2)CN1CCCCC1 (stereo not drawn)	-2.2% (inactive)
CN(C(=O)COc1nnc(-c2cccs2)c(-c2cccs2)n1)c1ccccc1	3.91% (inactive)
Cc1cc(C)c2c(Cn3ccnc3)cc(=O)oc2c1	0% (inactive)
Cc1cc2nc(C(F)(F)F)cc(-c3cccs3)n2n1	9.4% (inactive)
CN1CCC2(CC1)NC(=O)NC2=O	0.25% (inactive)
OCCNc1nc2ccccc2n1-c1ncnc2sc3c(c12)CCC3	3.23% (inactive)
CCC(=O)Nc1ccc2nn(-c3ccc(F)cc3)nc2c1	102% (active)
CC(=O)N1C(=O)C2(Nc3ccccc3N2)c2ccccc21	6.98% (inactive)
Nn1c(SCC(=O)NC2CCCC2)nnc1-c1ccccc1F	-0.66% (inactive)
CCCN(CCc1ccccc1)C1CCc2c(O)cccc2C1 (stereo not drawn)	3.16% (inactive)
COC(=O)c1c(C)c(C)nc(N)c1C#N	82.5% (active)
Nc1ccccc1-c1nc2ccncc2[nH]1	83.7% (active)
Cc1cccc(C)c1NC(=O)C1CCCN1C(=O)OC(C)(C)C (stereo not drawn)	-0.82% (inactive)
CCc1c(C)nc2cc(C)[nH]n2c1=O	27.9% (active)
COc1ccc(Cl)cc1NC(=O)c1cccc(N2C(=O)C3CC=CCC3C2=O)c1 (stereo not drawn)	-2.03% (inactive)
CCC(=O)Nc1cccc(C2=NOC3(C2)C[C@@H](C(N)=O)N(C(=O)c2cc([N+](=O)[O-])cc([N+](=O)[O-])c2C)C3)c1 (stereo partly drawn)	-2.54% (inactive)
OC(c1nnc(-c2ccccc2)o1)c1cccs1 (stereo not drawn)	-4.15% (inactive)
CC(=O)Nc1cc2ccc(OC(C)=O)cc2oc1=O	179% (active)
NNc1cccc(C=Cc2ccccc2)cc1=O	21.6% (inactive)
COc1ccc2c(CC(=O)OCC(=O)Nc3ccccc3[N+](=O)[O-])coc2c1	2.62% (inactive)
N#CC1(Nc2ccc(-c3ccc(Cl)cc3)cc2)CCCC1	-1.27% (inactive)
O=[N+]([O-])c1ncc(Br)cc1Nc1ccccc1	-5.84% (inactive)

Structure (SMILES)	inhibition
Cc1c(C)c2cc3c4c(oc3c(C)c2oc1=O)CCCC4	2.57% (inactive)
Cc1cc(C)nc(Nc2n[nH]c(-c3ccccc3N)n2)n1	15.2% (inactive)
COC(=O)c1cccnc1NC(=S)NC(C)C	-6.99% (inactive)
Clc1ccc(-c2nc3ccccn3c2CN2CCSCC2)cc1	0.24% (inactive)
COc1ccc(OCC(=O)N2CCN(C(=O)c3cccs3)CC2)cc1	1.53% (inactive)
COC(=O)C1=C(C)N(C)C(=S)NC1c1cc(OC)ccc1OC (stereo not drawn)	2.6% (inactive)
CCC(C)(C)NC(=O)CN(C(=O)CCC(=O)Nc1cc(C)ccn1)c1ccc2c(c1)OCCO2	-0.12% (inactive)
Cc1ccc(-c2nc3ccccc3c(=O)n2-c2ccc(Br)cn2)cc1	27.5% (active)
COc1ccc(C2=NN(c3ccccc3)C(c3cccs3)C2)cc1 (stereo not drawn)	113% (active)
CCOC(=O)COc1ccc(Cl)cc1C1NC(=O)NC(C)=C1C(C)=O (stereo not drawn)	0.97% (inactive)
Cc1nc(N2CCOCC2)c2c(C)c(C(=O)Nc3ccc(C(F)(F)F)cc3)sc2n1	2.82% (inactive)
Cc1nn2c(=O)cc(COC(=O)c3ccc(NC(=O)C(C)(C)C)cc3)nc2s1	-0.5% (inactive)
Clc1cccc(Cc2c(-c3cccc(Cl)c3)nc3ccc(Cl)cn23)c1	6.59% (inactive)
COCc1cc(=O)[nH]c(-c2ccc(C(F)(F)F)cc2)n1	2.51% (inactive)
O=C(CCN1C(=O)[C@@H]2Cc3ccccc3CN2C1=O)NCCc1ccccc1	-6.76% (inactive)
COc1ccc2sc(-c3ccc(N(C)C)cc3)c(-c3ccc4cc[nH]c4c3)c2c1	41% (active)
CC(C)C1Nc2c(C(=O)O)cccc2C(Nc2ccccc2C(=O)O)C1(C)C (stereo not drawn)	107% (active)
Cc1ccc(C2=NN(C(=O)CSc3nc(N)cc(N)n3)C(c3ccco3)C2)cc1 (stereo not drawn)	0.79% (inactive)
O=C(NNC(=O)C1CCN(c2ncccn2)CC1)c1ccccc1	1.54% (inactive)
COCc1cc(=O)[nH]c2cc(NC(=O)C(F)(F)F)c(C)cc12	31.5% (active)
CCC(Cc1ccccc1)NC(=O)C1CCCCC1 (stereo not drawn)	-3.87% (inactive)
O=C(Nc1ccc2nccnc2c1)c1ccco1	50.1% (active)
O=C(Nc1ccc2c(c1)OCCO2)C1CCCC1	-2.43% (inactive)

From PubChem BioAssay AID588726 (The Scripps Research Institute Molecular Screening Center, 2011)
